Cav3 T inh: inhibitors of human Cav3.2 T-type calcium channel | O95180 | Cav3.2-expressing cells, Fluo-4 calcium fluorescence FDSS; stronger effect = lower value | B-score at 10 µM | 100,000 tested, 4% active;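 active = single-dose well whose peak fluorescence ratio is a statistical outlier from its plate by either plate-standardised score or position-corrected B-score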
CD11b adhes inh: CD11b/CD18-fibrinogen binding inhibition | K562 CD11b/CD18 adhesion to fibrinogen, ATPlite luminescence; Mn2+ added to activate the integrin | inhibition, % at 10 µM | 93,000 tested, 0.54% active | AID 1497;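 active = primary inhibition of 50% or more at 10 µM, then 40% or more on retest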
Ecoli WT expand: growth inhibitors of E. coli BW25113 wild type; growth inhibition, % at 100 µM; 98,000 tested, 0.15% active; OD600 absorbance;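 active = growth inhibition above about 50% at one test dose, limit read from the data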;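 note: growth measured after 20 h incubation at 37 °C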
CD11b adhes enh: CD11b/CD18-fibrinogen binding enhancement; K562 CD11b/CD18 adhesion to fibrinogen, ATPlite luminescence; 93,000 tested, 0.07% active; activation, % at 10 µM;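 active = 10 µM primary screen giving 50% or more activity, confirmed by 40% or more on retest at that dose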
Numbers stand for hits; i = inactive; nt = no result shown. The full list was thinned out, with hits kept by preference.

SMILES	Cav3 T inh	CD11b adhes inh	Ecoli WT expand	CD11b adhes enh
O=C(NCc1ccc(F)cc1)c1cc(S(=O)(=O)N2CCOCC2)ccc1F	-5.2	i	i	i
CC(C)c1nc(N2CCOCC2)c(C#N)c2c1CCCC2	-5	i	i	i
Cc1oc(-c2ccccc2Cl)nc1CSCC(=O)NC1CCCC1	-4.5	i	i	i
CCCNC(=O)c1onc(CSc2ccncc2)c1C(=O)NCCC	i	nt	nt	nt
COC(=O)c1c(NS(=O)(=O)c2ccc3ccccc3c2)sc2c1CCCC2	i	52	i	i
O=C(c1cccc(Cl)c1)N1CCC(=O)N(C(CO)Cc2ccccc2)CC1 (centres undefined)	i	nt	nt	nt
CCOC(=O)CN1C(=O)S/C(=C/c2ccc(N3CCCCC3)o2)C1=O	i	i	i	i
Cc1ccc(S(=O)(=O)N2CCC(=O)N(CCOCc3ccc(C(F)(F)F)cc3)CC2)cc1	i	nt	nt	nt
CCOc1ccc(S(=O)(=O)NCCC(=O)OC(C)C(=O)N2CCc3ccccc32)cc1 (centres undefined)	-4.6	i	i	i
Cc1ccc(NC(=O)CN2CCC(C(=O)c3ccc(F)cc3)CC2)cc1	-5.2	nt	nt	nt
COc1ccc(NC(=O)CSc2nnc(C3CCCCC3)n2-c2ccccc2)cc1	-6.1	i	i	i
Cc1c(O)ccc(/C(Cc2ccc3ccccc3n2)=N\O)c1O	-4.8	nt	i	nt
COc1cccc(OC)c1C(=O)OCC(=O)Nc1ccc(OC(F)(F)F)cc1	-4.8	i	i	i
COc1cc2ccccc2c2c1CCCC2=O	i	i	i	i
CCN(CC)C(C(=O)Nc1ccc(C(C)C)cc1)c1ccc2c(c1)OCO2 (centres undefined)	-4.9	i	i	i
COc1ccc(CCNC(=O)c2cc(C(C)C)on2)cc1OC	i	i	i	i
O=C(CSCc1ccccc1)NCc1ccc2c(c1)OCO2	i	i	i	i
O=C(CSc1nc2ccccc2s1)NCCOc1ccc(Cl)cc1	-6.2	nt	i	nt
CC1CCN(S(=O)(=O)c2ccc3c(c2)oc(=O)n3CC(=O)N2c3ccccc3CC2C)CC1 (centres undefined)	nt	i	i	i
Cc1csc(NC(C)c2nc3cc(C(F)(F)F)ccc3n2CCCO)n1 (centres undefined)	i	nt	nt	nt
CC(C)(C)[C@H]1C=C(C(N)=O)O[C@@H](OCc2ccc(CO)cc2)C1	i	nt	nt	nt
Cc1cc(C)c[n+](-c2[nH]c(=O)sc2/C=N/NC([S-])=Nc2ccccc2)c1	nt	i	nt	i
O=C(CSc1nnc(-c2ccco2)n1Cc1ccccc1)OC1CCCCC1	-6.2	i	i	i
NC1=NC[C@H](c2ccccc2)N1CCc1cccc(F)c1	i	nt	nt	nt
C[C@@]1([C@@H](NC(=O)c2cccs2)c2ccc(-c3ccccc3)cc2)C[C@H]1C1CCCCC1	i	nt	nt	nt
SMILES	Cav3 T inh	CD11b adhes inh	Ecoli WT expand	CD11b adhes enh
CSc1cccc(NC(=O)CN(c2cc(C)ccc2C)S(C)(=O)=O)c1	-5.8	i	i	i
N#Cc1nc(Cc2ccccc2)oc1N1CCC(Cc2ccccc2)CC1	-5.18	i	i	i
CCCN(CC(=O)Nc1ccc(F)c(F)c1F)CC(=O)Nc1c(Cl)cccc1Cl	nt	i	nt	i
COc1ccc(/C=N/NC(=O)c2nc(-c3ccccc3)cc(-c3ccccc3)n2)cc1	-7.2	i	i	i
CCN(CCCNC(=O)CCCn1c(=O)[nH]c2ccccc2c1=O)c1cccc(C)c1	-5.5	i	i	i
C#CCSc1nnc(C)c(C)n1	i	nt	nt	nt
CCOC(=O)C1CCN(c2nc3ccccc3nc2C(C#N)C(=O)OC(C)COC)CC1 (centres undefined)	-4.4	i	i	i
CCn1c(=NC(=O)CSC(C)=O)sc2ccccc21	-7.3	i	i	i
CCN(Cc1ccccc1)S(=O)(=O)c1ccc(C(=O)Nc2nnc(C3CC3)o2)cc1	-5.6	i	i	i
COc1ccc(C)cc1NC(=O)C(=O)NCc1ccncc1	i	i	i	i
Cc1ccc(/C=C2\SC(=S)N(c3c(C)n(C)n(-c4ccccc4)c3=O)C2=O)cc1	-5	nt	i	nt
Cc1cccc(NC(=O)C23CCC(C)(C2Br)C3(C)C)c1 (centres undefined)	-5.42	nt	i	nt
CC#CCN1C(=O)N[C@@H](c2ccccc2)C(C(=O)OC)=C1C	i	nt	nt	nt
N#Cc1cccc(C(c2nnnn2C2CCCC2)N2CCC(Cc3ccccc3)CC2)c1 (centres undefined)	-7	nt	nt	nt
CC(C)CC(CO)N1CCN(C(=O)c2ccc(Cl)c(Cl)c2)CCC1=O (centres undefined)	i	nt	nt	nt
CCOC(=O)Oc1ccc2oc(=O)cc(C)c2c1	i	i	i	i
CCc1ccccc1N(CC)C(=O)CCc1nc(-c2ccc(C)cc2)no1	i	i	i	i
COc1ccc(-n2c(Cc3cccn3C)nnc2SCC(=O)Nc2ccccc2)cc1	-13	i	i	i
Cc1cccc(NC(=O)CSc2nc(N)c(NC(=O)c3cccs3)c(=O)[nH]2)c1	i	nt	nt	nt
Cc1ccc(C)c(S(=O)(=O)C(C#N)c2nc3ccccc3nc2N2CC(C)OC(C)C2)c1 (centres undefined)	-5.7	nt	i	nt
O=C(/C=C/c1ccc(Cl)cc1)N1CCN(c2ccc(Cl)cc2[N+](=O)[O-])CC1	-7.5	nt	i	nt
O=C(Nc1nc(-c2cccs2)cs1)c1ccc(Cl)s1	-4.1	nt	i	nt
CC1Cc2ccccc2N1C(=O)Cn1c(=O)oc2cc(S(=O)(=O)NC3CCCC3)ccc21 (centres undefined)	-8.86	i	i	i
COCOc1ccc(C=O)c(OCOC)c1	i	nt	nt	nt
CCCCNS(=O)(=O)c1ccc2nc(SCC(=O)Nc3sccc3C#N)[nH]c2c1	-3.53	102.2	i	i
SMILES	Cav3 T inh	CD11b adhes inh	Ecoli WT expand	CD11b adhes enh
O=C(CSc1nnc(-c2cccs2)n1-c1cccc(Cl)c1)c1cccc2c1OCCO2	i	i	i	i
Cc1cc(OCC(=O)N2CCCC2)ccc1Cl	i	i	i	i
CCN1C(=O)N(c2cccc3ccccc23)C(C)=CC1(C)C	-5.7	nt	i	nt
O=C(CSc1nnc(Cc2cccs2)n1Cc1ccco1)Nc1ccc(Cl)cc1Cl	nt	i	i	i
COc1ccc(CN(C(=O)CSc2nnc(-c3ccc(F)cc3)o2)c2ccc(F)cc2)cc1	-6.52	i	i	i
Cc1cc(C(=O)CSc2ccc(F)cc2)cc(C)c1OC(=S)N(C)C	i	i	i	i
NC(=O)[C@@H]1CCCNc2c(I)cc([N+](=O)[O-])cc2C(=O)N[C@@H](CCC(=O)O)C(=O)N[C@@H](CO)C(=O)N1	i	nt	nt	nt
O=C(COc1ccc(Br)cc1)Nc1ccncc1	i	i	i	i
O=C(NNC(=O)c1cc(-c2ccccc2)n(-c2ccccc2)n1)c1cccc([N+](=O)[O-])c1	nt	i	nt	i
Cc1cc(C)nc(N2CCC(C(=O)Nc3cccc(C(F)(F)F)c3)CC2)n1	-4.25	i	i	i
Cc1cc(C(=O)CSc2nnc(C3COc4ccccc4O3)n2C)c(C)n1-c1ccc(F)cc1 (centres undefined)	-7.9	i	i	i
CC(CC(=O)Nc1nc2ccccc2[nH]1)c1ccccc1 (centres undefined)	-5.7	i	i	i

Screening results from PubChem.
